PubChem BioAssay (EPA / NIEHS)
Activity calls are given as the source filed them. How the source made its calls: active means hit-call score of the fitted dose curve at least 0.9, where 1 is the maximum; inactive means score below 0.9.

Experiments:
[1] = ATG_CRE_CIS: Attagene CIS-FACTORIAL HepG2 Assay for human cAMP Responsive Element (CRE) binding protein 3 (AID 2282926); conditions: HepG2 CRE cis-reporter, Attagene multiplexed mRNA; actives raise or lower the signal
Summary of the method: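 Assay format: transient reporter transfection of HepG2, 24 h treatment, total RNA isolation with DNase I step. Reporter abundance read by fluorescence after PCR and capillary separation; DMSO-normalised gain or loss fitting.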

[2] = molecular target: CCAAT/enhancer-binding protein beta (Homo sapiens) (UniProt P17676); assay: ATG_C_EBP_CIS: Attagene CIS-FACTORIAL HepG2 Assay for human CCAAT/Enhancer Binding Protein (C/EBP) beta (AID 2282927); conditions: HepG2 Attagene cis-factorial transcription factor reporter; actives raise or lower the signal
Summary of the method: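 Endogenous C/EBPb-driven reporter transcripts measured in transfected human HepG2 cells at 24 h via RT-PCR and capillary electrophoresis of labelled fragments. Activity fitted in both directions relative to DMSO baseline.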

[3] = ATG_CMV_CIS: Attagene CIS-FACTORIAL HepG2 Assay for human CMV (Internal Marker) (AID 2282928); conditions: HepG2 CMV promoter reporter, transcription factor profiling; actives raise or lower the signal;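 further: endpoint acts as a background internal control marker rather than a target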
Summary of the method: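 24 h chemical treatment, HepG2 with transient multi-reporter transfection; RNA → oligo(dT) RT → PCR → 6-FAM extension → HpaI digest → CE fluorescence. Bidirectional fit, DMSO negative control.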

[4] = ATG_DR4_LXR_CIS: Attagene CIS-FACTORIAL HepG2 Assay for human Liver X Receptor (LXR), DR4 submotif (AID 2282929); conditions: HepG2 Attagene DR4 cis-reporter, mRNA transcription; actives raise or lower the signal
Summary of the method: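 DR4 cis-reporter in HepG2, 24 h exposure. Detection: RT-PCR, 6-FAM labelling, CE fragment analysis. Endpoint fitted bidirectionally, DMSO = baseline.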

[5] = ATG_AP_2_CIS: Attagene CIS-FACTORIAL HepG2 Assay for human Activator Protein 2 (AP-2) (AID 2282932); conditions: HepG2 AP-2 cis-reporter, Attagene transcription factor profiling; actives raise or lower the signal
Summary of the method: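 Endogenous transcription factor activity is reported through transfected multiplex reporter constructs in HepG2, after 24 h of compound exposure. Transcripts were quantified by RT-PCR and capillary electrophoresis of fluorescent fragments. Bidirectional fit against DMSO.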

[6] = ATG_E_Box_CIS: Attagene CIS-FACTORIAL HepG2 Assay for human Enhancer Box (E-box) (AID 2282936); conditions: HepG2 E-box cis-reporter transcription, actives raise or lower the signal
Summary of the method: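 E-box-driven reporter transcripts measured in transiently transfected HepG2 after 24 h exposure: RNA reverse-transcribed, PCR-amplified, fluorescently labelled, digested and resolved by capillary electrophoresis. Gain or loss relative to DMSO.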

[7] = ATG_EGR_CIS: Attagene CIS-FACTORIAL HepG2 Assay for human Early Growth Response 1 (EGR1) (AID 2282938); conditions: HepG2 Attagene CIS-FACTORIAL EGR reporter mRNA; actives raise or lower the signal
Summary of the method: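 Endpoint derived by bidirectional fitting versus DMSO vehicle. Method: cis-promoter reporter units transfected into HepG2, 24 h dosing, RNA isolation, RT-PCR with 6-FAM primer extension and HpaI digestion, then capillary electrophoresis fluorescence detection.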

[8] = ATG_M_19_CIS: Attagene CIS-FACTORIAL HepG2 Assay for M19 Transcription Factor (Internal Marker) (AID 2282939); conditions: HepG2 Attagene CIS-FACTORIAL M19 internal marker reporter; actives raise or lower the signal
Summary of the method: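 Chemical-treated HepG2 (24 h) with MRTU constructs; reporter transcripts detected by fluorescent RT-PCR fragment analysis on capillary electrophoresis. Internal background marker, DMSO as baseline.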

[9] = ATG_Ets_CIS: Attagene CIS-FACTORIAL HepG2 Assay for human Erythroblast Transformation Specific (ETS) (AID 2282941); conditions: HepG2 ETS cis-reporter transcription, actives raise or lower the signal
Summary of the method: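 Cis-regulated reporter mRNA induction in HepG2 (transient transfection), 24 h exposure, RT-PCR plus capillary electrophoresis detection; DMSO serves as negative control and baseline.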

[10] = molecular target: Hepatocyte nuclear factor 3-beta (Homo sapiens) (UniProt Q9Y261); assay: ATG_FoxA2_CIS: Attagene CIS-FACTORIAL HepG2 Assay for human Forkhead box A2 (FOXA2) (AID 2282942); conditions: HepG2 cis-reporter transcription factor activity, 24 h; actives raise or lower the signal
Summary of the method: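 Measured: reporter mRNA induction or loss in HepG2 transiently carrying multiple cis-regulated reporter units, 24 h after dosing. Quantified by RT-PCR plus capillary electrophoresis, normalised to DMSO.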

[11] = ATG_FoxO_CIS: Attagene CIS-FACTORIAL HepG2 Assay for human Forkhead box O (FoxO) (AID 2282943); conditions: HepG2 Attagene cis-reporter, FoxO element, mRNA; actives raise or lower the signal
Summary of the method: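 Endogenous transcription factor activity read from multiplexed cis-promoter reporter transcripts in transiently transfected HepG2, 24 h after dosing. Reporter RNA measured via RT-PCR plus capillary electrophoresis of FAM-labeled products; gain or loss relative to DMSO.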

[12] = ATG_GATA_CIS: Attagene CIS-FACTORIAL HepG2 Assay for human GATA Binding Protein (AID 2282944); conditions: HepG2 GATA cis-element reporter, Attagene multiplex mRNA; actives raise or lower the signal
Summary of the method: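 Transfected cis-reporter HepG2 cells were treated with chemicals for 24 hours. Total RNA was then converted to cDNA, amplified with reporter-specific primers and analysed by fluorescent capillary electrophoresis, using DMSO-treated wells as baseline.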

[13] = ATG_M_32_CIS: Attagene CIS-FACTORIAL HepG2 Assay for M32 Transcription Factor (Internal Marker) (AID 2282949); conditions: HepG2 Attagene cis-factorial M32 reporter, mRNA; actives raise or lower the signal;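 further: background control marker of the multiplexed CIS panel rather than a real target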
Summary of the method: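 HepG2 transfectants (cis-regulated reporter transcription units) dosed 24 h. Reporter mRNA by RT-PCR plus CE, analysed as gain or loss relative to DMSO.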

[14] = ATG_M_06_CIS: Attagene CIS-FACTORIAL HepG2 Assay for M06 Transcription Factor (Internal Marker) (AID 2282950); conditions: HepG2 Attagene CIS-FACTORIAL M06 internal marker reporter; actives raise or lower the signal
Summary of the method: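 Cells (HepG2, transiently carrying cis-driven reporter units) receive chemical for 24 h before RNA isolation. Reporter cDNA is PCR-amplified, FAM-labelled by primer extension, HpaI-digested and sized on a capillary analyser.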

[15] = ATG_PXRE_CIS: Attagene CIS-FACTORIAL HepG2 Assay for human Pregnane X Receptor Element (PXRE) (AID 2282957); conditions: HepG2 Attagene CIS-FACTORIAL PXRE reporter, mRNA; actives raise or lower the signal
Summary of the method: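 Using HepG2 transfected with multiple reporter transcription units, endogenous factor-driven transcription was scored as reporter mRNA after 24 h exposure.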

[16] = ATG_Sox_CIS: Attagene CIS-FACTORIAL HepG2 Assay for human SRY-box transcription factor (SOX) (AID 2282960); conditions: HepG2 Attagene cis-factorial SOX reporter, mRNA; actives raise or lower the signal
Summary of the method: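 Gain- or loss-of-signal endpoint, fitted bidirectionally with DMSO as negative control. Based on reporter mRNA from transfected HepG2 cells harvested 24 h post-treatment and quantified via RT-PCR and capillary electrophoresis.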

[17] = molecular target: Transcription factor Sp1 (Homo sapiens) (UniProt P08047); assay: ATG_Sp1_CIS: Attagene CIS-FACTORIAL HepG2 Assay for human Specificity Protein 1 (Sp1) (AID 2282961); conditions: HepG2 Sp1 cis-reporter transcription, actives raise or lower the signal
Summary of the method: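 Endpoint reflects endogenous Sp1 transcriptional activity, not an exogenous fusion protein: HepG2 cells with transfected cis-regulated reporters, 24 h dosing, RT-PCR/capillary electrophoresis mRNA read-out, DMSO-normalised bidirectional fit.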

[18] = ATG_SREBP_CIS: Attagene CIS-FACTORIAL HepG2 Assay for human Sterol Regulatory Element Binding (SREBP) (AID 2282962); conditions: HepG2 Attagene cis-factorial SREBP reporter, mRNA; actives raise or lower the signal
Summary of the method: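 Endogenous factor activity is measured in HepG2 through multiplexed reporter units under cis-element control. Following a 24 h incubation, reporter transcripts are reverse-transcribed, PCR-amplified and sized by capillary electrophoresis; activity is fitted in both directions relative to DMSO.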

[19] = molecular target: Signal transducer and activator of transcription 3 (Homo sapiens) (UniProt P40763); assay: ATG_STAT3_CIS: Attagene CIS-FACTORIAL HepG2 Assay for human Signal Transducer and Activator of Transcription 3 (STAT3) (AID 2282963); conditions: HepG2, Attagene cis-factorial STAT3 reporter transcription; actives raise or lower the signal
Summary of the method: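 Readout is reporter transcript quantified by RT-PCR and capillary electrophoresis, with 6-FAM primer extension and HpaI digestion. Total RNA is taken 24 h after dosing transiently transfected HepG2 carrying cis-regulated reporter units. Bidirectional fit against DMSO.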

[20] = ATG_TA_CIS: Attagene CIS-FACTORIAL HepG2 Assay for human TA Basal Promoter (AID 2282964); conditions: HepG2 Attagene CIS-factorial TA basal promoter reporter; actives raise or lower the signal
Summary of the method: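 Background internal-marker endpoint from a 52-component HepG2 cis-reporter panel. Cells treated 24 h; reporter transcripts quantified via RT-PCR and CE fluorescence against DMSO baseline.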

Measured: AC50

Chain of Transcription factor Sp1 (Homo sapiens) (P08047 whole entry, looked up, the tested form may be a part): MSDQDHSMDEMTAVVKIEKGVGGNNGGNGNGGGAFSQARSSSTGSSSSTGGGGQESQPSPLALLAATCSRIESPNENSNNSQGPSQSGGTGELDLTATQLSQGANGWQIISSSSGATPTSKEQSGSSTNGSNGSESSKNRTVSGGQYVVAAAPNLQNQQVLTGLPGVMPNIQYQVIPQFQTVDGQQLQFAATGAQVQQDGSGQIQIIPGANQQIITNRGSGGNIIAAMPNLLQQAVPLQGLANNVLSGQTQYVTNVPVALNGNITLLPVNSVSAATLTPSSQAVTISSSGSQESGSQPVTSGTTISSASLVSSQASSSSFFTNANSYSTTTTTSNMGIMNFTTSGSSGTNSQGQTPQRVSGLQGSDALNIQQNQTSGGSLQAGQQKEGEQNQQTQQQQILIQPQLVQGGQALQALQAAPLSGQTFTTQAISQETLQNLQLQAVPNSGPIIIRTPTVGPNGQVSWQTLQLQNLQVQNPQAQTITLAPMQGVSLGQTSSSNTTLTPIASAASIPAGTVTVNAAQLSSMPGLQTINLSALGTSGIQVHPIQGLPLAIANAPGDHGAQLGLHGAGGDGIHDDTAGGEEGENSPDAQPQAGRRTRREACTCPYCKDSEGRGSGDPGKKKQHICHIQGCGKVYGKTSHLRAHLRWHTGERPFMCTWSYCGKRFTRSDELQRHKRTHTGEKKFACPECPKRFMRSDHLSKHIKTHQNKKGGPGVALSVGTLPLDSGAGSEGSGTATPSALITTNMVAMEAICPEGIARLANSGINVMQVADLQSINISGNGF
Chain of Hepatocyte nuclear factor 3-beta (Homo sapiens) (Q9Y261 whole entry, looked up): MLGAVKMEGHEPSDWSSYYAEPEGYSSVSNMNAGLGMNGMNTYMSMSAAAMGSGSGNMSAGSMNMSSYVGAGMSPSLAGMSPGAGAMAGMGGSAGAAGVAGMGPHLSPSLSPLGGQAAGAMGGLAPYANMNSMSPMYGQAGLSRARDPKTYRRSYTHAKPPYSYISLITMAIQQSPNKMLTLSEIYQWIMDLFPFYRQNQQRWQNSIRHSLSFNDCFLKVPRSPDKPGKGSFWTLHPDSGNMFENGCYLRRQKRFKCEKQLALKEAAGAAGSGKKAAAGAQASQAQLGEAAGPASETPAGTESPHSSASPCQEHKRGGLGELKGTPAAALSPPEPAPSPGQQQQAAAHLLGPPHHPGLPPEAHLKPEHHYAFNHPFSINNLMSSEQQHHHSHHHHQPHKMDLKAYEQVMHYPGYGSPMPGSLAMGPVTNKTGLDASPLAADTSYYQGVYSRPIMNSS
Chain of Signal transducer and activator of transcription 3 (Homo sapiens) (P40763 whole entry, looked up): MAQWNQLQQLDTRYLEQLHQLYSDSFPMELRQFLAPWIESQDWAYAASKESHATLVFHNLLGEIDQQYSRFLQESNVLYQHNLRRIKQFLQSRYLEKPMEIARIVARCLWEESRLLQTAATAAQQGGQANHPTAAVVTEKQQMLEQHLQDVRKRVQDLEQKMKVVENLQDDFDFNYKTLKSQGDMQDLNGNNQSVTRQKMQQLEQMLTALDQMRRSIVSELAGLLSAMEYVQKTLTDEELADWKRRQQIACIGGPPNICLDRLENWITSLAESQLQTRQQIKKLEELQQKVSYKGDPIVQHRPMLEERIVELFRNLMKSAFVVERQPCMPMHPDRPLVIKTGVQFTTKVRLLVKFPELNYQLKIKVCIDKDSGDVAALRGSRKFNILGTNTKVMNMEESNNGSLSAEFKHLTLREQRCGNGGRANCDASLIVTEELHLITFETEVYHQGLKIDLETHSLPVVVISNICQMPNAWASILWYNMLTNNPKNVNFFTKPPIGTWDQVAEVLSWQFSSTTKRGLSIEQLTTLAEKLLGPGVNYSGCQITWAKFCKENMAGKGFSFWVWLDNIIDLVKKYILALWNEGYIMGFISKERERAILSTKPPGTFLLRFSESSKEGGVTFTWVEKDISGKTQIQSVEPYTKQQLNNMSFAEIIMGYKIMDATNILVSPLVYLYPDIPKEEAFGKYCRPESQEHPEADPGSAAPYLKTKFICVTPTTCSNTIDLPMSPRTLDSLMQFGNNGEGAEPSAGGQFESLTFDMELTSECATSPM
Chain of CCAAT/enhancer-binding protein beta (Homo sapiens) (P17676 whole entry, looked up, the tested form may be a part): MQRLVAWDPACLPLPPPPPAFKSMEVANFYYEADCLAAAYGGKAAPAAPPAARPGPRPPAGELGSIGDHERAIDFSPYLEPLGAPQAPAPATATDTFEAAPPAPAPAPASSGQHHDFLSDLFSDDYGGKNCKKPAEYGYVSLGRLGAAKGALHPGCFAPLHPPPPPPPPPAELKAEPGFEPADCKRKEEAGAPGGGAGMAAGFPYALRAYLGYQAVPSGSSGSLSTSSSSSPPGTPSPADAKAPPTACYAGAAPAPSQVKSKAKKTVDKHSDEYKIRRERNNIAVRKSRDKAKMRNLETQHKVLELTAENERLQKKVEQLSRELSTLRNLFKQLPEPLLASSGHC

C[C@]12CC[C@H]3[C@@H](CC[C@@]45O[C@@H]4C(O)=C(C#N)C[C@]35C)[C@@H]1CC[C@@H]2O
active: [3] 100 µM | [7] 63.3 µM | [15] 27.2 µM
inactive: all other assays above

S=c1[nH]c2ccccc2[nH]1
inactive: all assays above

Cc1ccc(OP(=O)(Oc2ccc(C)cc2)Oc2ccc(C)cc2)cc1 (tested in a mixture with another compound)
active: [4] 9.36 µM | [15] 0.519 µM
inactive: all other assays above

C=Cc1cccc(CCl)c1
active: [9] 100 µM | [15] 46.2 µM | [17] 25.5 µM
inactive: all other assays above

[CH3][Sn]([CH3])([Cl])[Cl]
inactive: all assays above

N#CCCCCC#N
inactive: all assays above
